# Test results taken from ChEMBL document CHEMBL3988442, “University of Dundee, Small-Polar-MMV Screening Library” (2021).
# Screen size: about 48,000 compounds; about 13,000 (27%) showed an effect of 50% or more. Some of the results follow.
# Test system: Wolbachia pipientis
# Assay: Anti-Wolbachia Cell-Based Screen
# Assay type: functional
# Design: scale not given: in the data most compounds retested in dose-response had high values
# Conditions: 5 µM
row,SMILES,Percent Effect
1,CCN(C(=O)CN1CCCC1c1ccc(OC)cc1)c1ccccc1C (centres undefined),3.108%
2,Cc1cc(CN(C)C2CCCN(Cc3noc(C)n3)C2)on1 (centres undefined),4.561%
3,c1ccc(C2=NOC3(CCN(Cc4c[nH]c5ccccc45)CC3)C2)cc1,122.3%
4,O=C(NC1CCCC1)C1Cc2nc(-c3ccsc3)sc2N1CC1CC1 (centres undefined),63.55%
5,O=S(=O)(NCC1COCCO1)c1ccc(C2CCCCC2)cc1 (centres undefined),-20.85%
6,CCN(CC(=O)NC(C)C)C(=O)C(C)(C)c1ccc2c(c1)OCCO2,-2.563%
7,c1ccc(SCCN2CCCC(Cn3ccnc3)C2)cc1 (centres undefined),-2.811%
8,CC(=O)N1CC[C@H]2OCC[C@@H](C(=O)Nc3cccnc3C)[C@H]2C1,87.27%
9,CC(C)(C)c1coc([C@@H]2COCCN2Cc2c[nH]cn2)n1,-1.373%
10,O=C(CN1CCCC1Cn1cccn1)NCCOc1cccc(F)c1 (centres undefined),99.45%
11,c1cncc(C2=NOC3(CCN(Cc4c[nH]c5ccccc45)CC3)C2)c1,119%
12,Fc1ccc(Cn2ncc3c2CN(c2noc(C4CC4)n2)C3)cc1,2.089%
13,c1cnn(CC2CN(Cc3csc(-c4ccsc4)n3)CCO2)c1 (centres undefined),-6.772%
14,c1nc2c(c(NC3CCc4ncnn4C3)n1)CCC2 (centres undefined),-6.936%
15,CN(CCO)C[C@@H]1CN(Cc2ccccc2-c2ccccc2)C[C@@H]1CO,-1.449%
16,c1ccc(-c2noc(CNC3CCc4ncnn4C3)n2)nc1 (centres undefined),0.9775%
17,c1ccc2cc(OCCN3CCn4c(nnc4C4CC4)C3)ccc2c1,2.138%
18,CC(C(=O)NCC(C)(C)c1ccc2c(c1)OCCO2)n1cncn1 (centres undefined),97.81%
19,COC(C)c1cccc(NC(=O)N(CCC#N)Cc2ccccn2)c1 (centres undefined),1.571%
20,CS(=O)(=O)Cc1nc(CNc2ccc(F)c(F)c2)cs1,12.98%
21,Cc1cnc(C(=O)N2CCCC(c3c(C)c(=O)nc4n3CCC4)C2)cn1.Cl (centres undefined),99.49%
22,Cc1nnsc1C(=O)N(C)Cc1nc(-c2ccccn2)no1,-8.145%
23,Cc1cc(C(=O)N2C[C@@H]3COC[C@]3(CN(C)C)C2)c(C)o1.O=C(O)C(F)(F)F,-9.437%
24,CCOc1ccc(C(=O)N(Cc2cnn(C)c2)C(C)C)cc1OCC,111.9%
25,COCCN(CCC#N)S(=O)(=O)c1cc(F)ccc1F,6.072%

row,SMILES,Percent Effect
1,COc1ccc(CC(=O)N2CC[C@@H]3NC(=O)CC[C@@H]32)cc1,-10.22%
2,COc1cccc2c1OCC(C(=O)NC1CCN(S(C)(=O)=O)CC1)C2 (centres undefined),11.83%
3,Cc1nc(N2CCN3CCCCC3C2)nc2cc(S(C)(=O)=O)ccc12 (centres undefined),-5.317%
4,CCCc1noc(CCC(=O)N2CCCC2Cn2cc(C)cn2)n1 (centres undefined),127.2%
5,CC(NC(=O)NCC(C)(C)O)c1ccc(-c2cncnc2)cc1 (centres undefined),-6.963%
6,CC(C)N[C@@H]1CO[C@H](CNC(=O)c2cccs2)[C@H]1O,0.5301%
7,COc1ccc(C(=O)N2C[C@@H](CN3CCOCC3)[C@@H](CO)C2)c(C)c1,-1.833%
8,COc1cc(C#N)ccc1OCC(=O)N(C1CC1)C(C)c1ccco1 (centres undefined),-6.369%
9,CC(Cn1cccn1)NCc1nc(-c2cccc(Cl)c2)no1 (centres undefined),-1.118%
10,CNC(=O)CN1CCO[C@H]2CN(CC3CCOCC3)C[C@H]21.O=C(O)C(F)(F)F.O=C(O)C(F)(F)F,-17.71%
11,COc1cccc(C2CCCN2C(=O)c2ccc(=O)n(C)c2)c1 (centres undefined),0.747%
12,CC(C)c1nnc2n1CCN(C(=O)c1ccccc1OCC1CC1)C2,-3.948%
13,Cn1cc(CN2CCC3(CC2)CN(C(=O)c2cnccn2)CCO3)cn1,101.7%
14,Cc1noc(C)c1CNC(=O)N1CCC(C(O)c2ccccc2)CC1 (centres undefined),-2.263%
15,CNC(=O)c1cc(C2CCCNC2)n[nH]1.Cl (centres undefined),96.41%
16,COCC(=O)Nc1cnc(N2CCCC2)nc1,-4.633%
17,CC(=O)N[C@@H]1CN(C2CCN(c3ccccc3F)CC2)C[C@H]1C(C)C,33.97%
18,Cc1cc(C[C@@H]2COC[C@@H]2NC(=O)CNC(=O)N(C)C)on1,-9.814%
19,CCc1nc2n(n1)CC(NCc1cnc(-c3ccccc3)nc1)CC2 (centres undefined),109.3%
20,O=C(Cc1cccc(O)c1)N1CCC2(CC1)c1ccccc1CC2O (centres undefined),-3.302%
21,O=C(NCCn1cnnc1C1CC1)c1c(O)cc(F)cc1F,120%
22,Cc1cc(F)c(S(=O)(=O)NCC(C)(C)N)cc1F.Cl,99.53%
23,O=C(c1cccc(CNCC2CNc3ccnn3C2)c1)N1CCCC1 (centres undefined),2.865%
24,O=C([C@@H]1CCO[C@@H]2CCN(CC3CC3)C[C@H]21)N1CCCC1,-26.98%
25,CCCc1nc(C)cc(NCCc2nnc(N)s2)n1,113%

row,SMILES,Percent Effect
1,CN(C)C1(CNc2nccc(-c3cnn(C)c3)n2)CCSC1 (centres undefined),0.386%
2,Cc1noc(CCCC(=O)N2CCN(C)CC2c2ccccc2)n1 (centres undefined),7.741%
3,c1cncc(-c2nc3c(c(NCC4(c5ccncc5)CC4)n2)CCC3)c1,-14.36%
4,Cn1c(CN2CCN(CC3CCCO3)CC2)nc2ccccc21 (centres undefined),-23.45%
5,O=C(O)C(F)(F)F.O=C(O)C(F)(F)F.c1ccc(OCc2nnc3n2CCN(Cc2ccco2)C3)nc1,6.411%
6,Cc1ccc(OCC(=O)NCc2sccc2C)nc1,-2.294%
7,CN1CCN(Cc2c(-c3ccco3)[nH]c3ncccc23)CC1,119.4%
8,CCS(=O)(=O)N1CC[C@H]2[C@H]1CC(=O)N2Cc1csc(C)n1,96.63%
9,COc1cc(N2CCC3(CCN(C(=O)c4cccnc4)CC3)C2)ncn1.O=C(O)C(F)(F)F,-2.068%
10,CCN1CCN(C(=O)c2cnn(-c3ccccc3Cl)c2)CC1,0.9462%
11,CN1CCCC1c1nnc2n1CCN(S(=O)(=O)c1ccccc1Cl)CC2 (centres undefined),104.7%
12,CCc1nc(CN2CCCN(c3ncnc4ccccc34)CC2)no1,29.73%
13,CC(=O)N1CCN(C2CCc3ccccc32)CC1 (centres undefined),10.52%
14,CN(CC1CCCO1)C1CCN(CCc2ccccn2)CC1 (centres undefined),4.903%
15,O=C(N1CCCC1)N1C[C@H]2CC[C@@]3(N=C(c4ccccc4)NC3=O)[C@H]2C1,-1.269%
16,Cc1ccc(CN2CCC3(CC2)CCN(Cc2ccco2)CC3)cc1.O=C(O)C(F)(F)F.O=C(O)C(F)(F)F,0.5302%
17,CCN1CC2(CCN(C(=O)C3CSC(C)(C)C(=O)N3)CC2)CC1=O (centres undefined),-12.94%
18,COCCOCC(=O)NC(C#N)c1cccc(Cl)c1Cl (centres undefined),-5.462%
19,COc1ccccc1OCc1cc(C(=O)N2CCN(C(C)=O)CC2)n[nH]1,-25.23%
20,CCCc1cc(C(=O)N2CCC3(CCCN(CCO)C3=O)C2)cs1 (centres undefined),-0.6433%
21,COc1ccccc1-n1nc(CC(C)C)nc1CSc1nnc(N)s1,106.5%
22,CCC(C(=O)NCc1cc(N2CCOCC2)ncn1)n1cccn1 (centres undefined),-0.1761%
23,COCCN1CCC2(CCN(CC3CC3)CC2)C1=O.O=C(O)C(F)(F)F,-9.065%
24,Cc1cc(NC(=O)CNC(C)(C)c2ccccc2)on1,5.655%
25,CNc1ccnc(N2C[C@@H](C)[C@](O)(C3CCC3)C2)n1,-0.8884%

row,SMILES,Percent Effect
1,CCc1cnc(CN(C(C)=O)C2CCN(CCN3CCCCC3)C2)o1 (centres undefined),112.7%
2,c1cnn(CCC2CCN(Cc3ccc4[nH]ccc4c3)CC2)c1,-20.25%
3,CNc1nc(C(=O)N2CCN(c3cc(C)nc(C)c3)CC2)cs1,104.9%
4,CCn1nnc2c1CCN(C(=O)c1ccc3c(c1)OCO3)C2COC (centres undefined),-29.17%
5,COc1ccc2[nH]cc(C(=O)N3C[C@@H](O)[C@H](NS(C)(=O)=O)C3)c2c1,146.2%
6,O=C1c2ncccc2C(CCO)N1Cc1ccccc1 (centres undefined),101.3%
7,COCCC(=O)N1CC[C@@H](N2CCN(C)CC2)[C@@H]1Cc1ccccc1,-8.117%
8,Cc1ccsc1CNC(=O)Cc1c(C)nc2c(c1C)c(=O)[nH]n2C,-0.5496%
9,Cc1nn(C)c(C)c1NC(=O)CNC(c1ccccc1)C1CCC1 (centres undefined),-2.911%
10,Cc1nnc(CN2CCN(CC(O)c3cccc(F)c3)CC2)n1C (centres undefined),8.346%
11,NC(=O)CN1C(=O)CO[C@H]2CN(Cc3ccc(Cl)cc3)C[C@H]21,-3.813%
12,CC(C)(C)n1ncc2c(=O)n(CC(=O)NCc3ccco3)cnc21,3.142%
13,CNc1cc(C)nc(N2CCC3(CC2)[C@H](O)C[C@@H]3OC)n1,12.2%
14,COC(=O)c1cc(NC(=O)NCC2CCS(=O)(=O)C2)ccc1Cl (centres undefined),-31.29%
15,Cc1nn(C)c(N(C)C)c1CNCc1ccnn1C,-14.99%
16,CC(C)SCCn1ccc2[nH]c(=O)c(C#N)cc2c1=O,-14.16%
17,CC(C)CN1CCC(NC(=O)NCCC(=O)NCc2ccccc2)CC1,-0.3399%
18,COCCOC1CCN(C(C(=O)O)c2ccc(F)c(Cl)c2)CC1 (centres undefined),111%
19,CC(=O)N1CCCn2nc(CNS(=O)(=O)N3CCCCCC3)cc2C1,-0.4584%
20,O=C(CN1C=Nc2ccccc2S1(=O)=O)NC1CCCCC1,-27.98%
21,O=C(c1ccc[nH]1)N1CCOCC2(C1)CN(c1ccccc1)C(=O)CO2 (centres undefined),99.07%
22,CC(=O)N1CCN(c2ccccc2CNc2ccc(C)cn2)CC1,1.224%
23,Cc1noc([C@@H]2C[C@H]3OCC[C@H]3N(CC3CCCC3)C2)n1.O=C(O)C(F)(F)F,-10.41%
24,CC(O)CN(C)C(=O)Nc1ccn(-c2cccc(C(F)(F)F)c2)n1 (centres undefined),-1.587%
